Texas Red fluor = compound fluoresces in the Texas Red spectral region; max dye-equivalent concentration, M; Compound fluorescence, Texas Red channel, 547/618 nm; active compounds read high; 0.06% of 59,000 active; in the data active = max dye-equivalent concentration above about 10 nM; inconclusive = between about 1.1 nM and that limit
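Spectral interference profiling: each compound concentration's relative fluorescence, read with a 547 nm excitation and 618 nm emission filter pair, was normalized to a per-plate Texas Red standard curve.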
A488 fluor = compound fluoresces in the A488 spectral region | compound autofluorescence, A488 spectral region, dye equivalency; Compound Type: qHTS ECL - MLSMR | max dye equivalency, M | 0.1% of 59,000 active
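Autofluorescence read at ex 480/em 540 nm after 15 min RT in 100 mM Tris pH 8.0; compound signal normalized to A488 standard series on each plate, reported as dye-equivalent concentration at each test concentration.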
A647 autofl = A647 region autofluorescence; 59,000 tested, under 10 active; max dye-equivalent concentration, M; Compound fluorescence, A647 channel (570/671 nm), Tris buffer
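Compound fluorescence was measured in 100 mM Tris buffer, pH 8.0, after 15 min at room temperature, using 570 nm excitation and 671 nm emission filters. Signal was normalized to a per-plate Alexa 647 standard curve and expressed as dye-equivalent concentration at each compound concentration.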
Rhodamine fluor = compound autofluorescence in rhodamine spectral region | Rhodamine-region fluorescence, 547/598 nm, Tris buffer; active compounds read high | max dye-equivalent concentration, M | 0.05% of 59,000 active | AID 594; in the data active = max dye-equivalent concentration above about 11 nM; inconclusive = between about 1.1 nM and that limit
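Read-out is relative fluorescence at 547 nm excitation and 598 nm emission, expressed as dye-equivalent concentration using rhodamine standards on every plate. Each compound was profiled across a concentration series after 15 min in 100 mM Tris, pH 8.0.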
Fluorescein fluor = compound fluoresces in the fluorescein spectral region; Compound autofluorescence, 480/540 nm, fluorescein-equivalent; active compounds read high; 0.91% of 59,000 active; AID 593; max fluorescein-equivalent concentration, M; in the data active = max fluorescein-equivalent concentration above about 10 nM; inconclusive = between about 1.1 nM and that limit
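Spectral profiling of library compounds in the fluorescein window (480 nm excitation, 540 nm emission) after 15 min at room temperature in pH 8.0 Tris (100 mM). Values are dye-equivalent concentrations.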
Resorufin fluor = resorufin region autofluorescence | Compound fluorescence, resorufin region 547/598 nm, buffer; active compounds read high | max dye-equivalent concentration, M | 0.04% of 59,000 active | AID 588
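Intrinsic fluorescence profiled in the resorufin window (ex 547 nm, em 598 nm) after 15 min at room temperature in pH 8.0 Tris buffer (100 mM); responses normalized against a six-point resorufin standard series as dye-equivalent concentration.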
Large screens that a line does not name were inactive. In the library only some 0.95% were active in any assay of this set; here they are far more common. Unless noted, the rule behind the calls is not given here.

CCCCCNC(=O)C(C#N)c1nc2ccccc2nc1N1CCCC1 (stereo unspecified)	A488 fluor 2.9e-08M, Fluorescein fluor 5.5e-07M
CCOC(=O)c1sc(NC(=O)CSc2n[nH]c(-c3ccccc3)n2)c(C#N)c1C	Fluorescein fluor inconclusive
COc1ccc2cc3c(N)c(C(=O)NCc4ccco4)sc3nc2c1	Fluorescein fluor 2.4e-08M
O=c1oc2c(CN3CCOCC3)c(O)ccc2c2c1CCC2	none
Cc1cnc(CNc2ncnc3ccc(-c4ccc(N(C)C)cc4)cc23)cn1	none
CN1CC=C2C(C#N)=C(N)C(C#N)(C#N)C(c3cccc(Cl)c3Cl)C2C1 (stereo unspecified)	Texas Red fluor inconclusive, A488 fluor inconclusive, Fluorescein fluor 3.9e-08M
CCCCN(CCCC)c1nc2ccccc2nc1C(C#N)C(=O)NCCCOC (stereo unspecified)	A488 fluor inconclusive, Fluorescein fluor 5.7e-08M
CC1CCN(c2nc3ccccc3nc2C(C#N)C(=O)NC2CCCCC2)CC1 (stereo unspecified)	Fluorescein fluor 1.4e-08M
CCN1C(=S)SC(=O)C1=C1C=C(C)N(Cc2ccco2)C(C)=C1	Texas Red fluor inconclusive, Fluorescein fluor inconclusive
Cc1ccc(C2C3CN(C(C)C)CC=C3C(C#N)=C(N)C2(C#N)C#N)cc1 (stereo unspecified)	A488 fluor inconclusive, Fluorescein fluor 1e-07M
COC(=O)c1ccc(C2/C(=C(/O)c3ccc(OC)cc3)C(=O)C(=O)N2c2cc(C)on2)cc1 (stereo unspecified)	Fluorescein fluor 1e-08M
CCN1C(=S)SC(=O)C1=C1C=C(C)OC(C)=C1	Texas Red fluor inconclusive, A488 fluor inconclusive, Fluorescein fluor 1.7e-07M
COc1ccccc1CN1CCC2(CC1)CCN(C(=O)c1ccncc1)CC2	Fluorescein fluor 1.1e-08M
O=C(c1ccncc1)N1CCC[C@@]2(CCN(Cc3ccccc3)C2)C1	none
COc1cc(N2C(=O)NC3CC2(C)Oc2ccccc23)cc(OC)c1OC (stereo unspecified)	none
O=C(O)/C=C\C(=O)N1Cc2cc3ccccc3nc2C1	none
Nc1nonc1C(=O)NCCN=Cc1cc(Cc2ccccc2)cc(Br)c1O	Fluorescein fluor 2e-08M
Cc1ccccc1/C=C\C1=NCCN1	Fluorescein fluor inconclusive
N#Cc1ccc(NC(=O)c2cc3cc4c5c(c3oc2=N)CCCN5CCC4)cc1	A488 fluor 1.2e-08M, Fluorescein fluor 2.3e-07M
N#CC1=C(N)C(C#N)(C#N)C(c2cccnc2)C2CCCC=C12 (stereo unspecified)	A488 fluor inconclusive, Fluorescein fluor 4.84e-08M
CCOC(=O)N1CC=C2C(C#N)=C(N)C(C#N)(C#N)[C@H](c3ccc(OCC)c(OCC)c3)[C@H]2C1	none
CCOC(=O)C1CCCN(c2nc3ccccc3nc2C(C#N)C(=O)NCc2ccccc2)C1 (stereo unspecified)	A488 fluor 5e-08M, Fluorescein fluor 8.6e-07M
CCCCCCOC(=O)C(C#N)c1nc2ccccc2nc1N1CCCCC1 (stereo unspecified)	Fluorescein fluor 1e-08M
C=CCNC(=O)C(C#N)c1nc2ccccc2nc1N1CCCCCC1 (stereo unspecified)	Fluorescein fluor 1.3e-08M
CSc1c(C#N)c(N)c(C#N)c2c1COC(C)(C)C2	Fluorescein fluor inconclusive
Cc1ccc(/C=c2\sc3nc(-c4cccs4)nn3c2=O)o1	Texas Red fluor inconclusive, Fluorescein fluor 1.29e-08M
CN(C)c1ccc(-c2ccc3ncnc(N(C)Cc4ccco4)c3c2)cc1	none
Cc1nc(NCc2ccco2)c2c3c(sc2n1)CCC3	none
Cc1cc(C)c(S(=O)(=O)N(CC(=O)O)C2CCCCC2)c(C)c1	Fluorescein fluor 2.6e-08M

From PubChem
